# Bioassay records from PubChem BioAssay.
# A selection: hits, their analogues and other compounds. The true share with any hit is near 3.6%.
# Sm TGR inh: blocks Schistosoma mansoni thioredoxin glutathione reductase. Potency, µM (top dose mostly 114 µM), hits mostly inhibitors. 360,000 compounds, 3% hits. Q962Y6. AID 485364. purified TGR, DTNB reduction, TNB absorbance 405 nm; further: nearly all actives have a fitted effect of over 60% in size
#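 Kinetic colorimetric format: TGR-catalysed, NADPH-driven DTNB reduction monitored via TNB absorbance. Enzyme dispensed at 20 nM; compound exposure 15 min at room temperature before reaction start.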
# Giardia FBPA inh: blocks Giardia fructose-bisphosphate aldolase activity; AID 2451; A8B2U2; Potency, µM (series often up to 59.6 µM), usual class: inhibitors; 290,000 compounds, 0.71% hits; purified Giardia FBPA; further: nearly all actives have a fitted effect of over 55% in size
#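 40 nM FBPA preincubated 10 min at RT with compound (up to 57.5 uM final), then substrate plus GAPDH/TPI/NAD/arsenate coupling and diaphorase/resazurin added. Fluorescence read after 20 min at RT, 525/598 nm.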
# AmpC no deterg: inhibitors of E. coli AmpC beta-lactamase without detergent; P00811; 330,000 compounds, 0.52% hits; AID 485341; AmpC nitrocefin hydrolysis, absorbance 480 nm, 0.0001% Triton; Potency, µM (highest dose often 57.1 µM), actives largely listed as inhibitors; further: nearly all actives have a fitted effect of over 20% in size
# Target sequence (P00811 whole entry, looked up): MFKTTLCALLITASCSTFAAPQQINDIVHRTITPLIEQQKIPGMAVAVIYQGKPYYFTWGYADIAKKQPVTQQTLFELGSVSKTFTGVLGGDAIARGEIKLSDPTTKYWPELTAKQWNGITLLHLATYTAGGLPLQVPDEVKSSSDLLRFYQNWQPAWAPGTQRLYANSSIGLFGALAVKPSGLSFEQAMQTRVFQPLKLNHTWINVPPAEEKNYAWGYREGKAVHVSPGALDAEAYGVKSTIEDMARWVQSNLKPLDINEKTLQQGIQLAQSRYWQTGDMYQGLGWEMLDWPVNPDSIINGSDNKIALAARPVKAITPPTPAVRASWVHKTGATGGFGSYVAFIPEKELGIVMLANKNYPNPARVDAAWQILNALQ
#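 AmpC (5.3 nM in the dispensed reagent) in 20 mM phosphate pH 7.0 with 0.01% (detergent screen) or 0.0001% Triton X-100 was preincubated with compounds for 15 min at room temperature. Nitrocefin was then added from an 800 uM solution, and hydrolysis was followed at 480 nm.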
# AmpC detergent: AmpC beta-lactamase inhibition with detergent present; Potency, µM (doses to about 114 µM), hits mostly inhibitors; AmpC hydrolysis of nitrocefin, absorbance 480 nm, 0.01% Triton; 370,000 compounds, 0.041% hits; AID 485294; further: nearly all actives have a fitted effect of over 25% in size
#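 AmpC (5.3 nM in the dispensed reagent) in 20 mM phosphate pH 7.0 with 0.01% (detergent screen) or 0.0001% Triton X-100 was preincubated with compounds for 15 min at room temperature. Nitrocefin was then added from an 800 uM solution, and hydrolysis was followed at 480 nm.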
# Hits are given with their value; – = inactive; ? = inconclusive; · = no result given; [ ] = remark or other dose. The call rests on the fitted dose curve; in most records, active means well fitted curve in the direction sought with a large enough effect; inconclusive means small, poorly fitted or top-dose-only effect, or another doubt; inactive means no such curve, though single readings can be large; an effect the other way counts as inactive or inconclusive.
SMILES,Sm TGR inh,Giardia FBPA inh,AmpC no deterg,AmpC detergent
O=C(Nc1ccc(Oc2ccccc2)nc1)C1CCCCN1Cc1ccc(OCCO)cc1 (configuration not stated),?,–,–,–
O=C(N/N=C/c1cccc(OC2CSC2)c1)c1ccccc1O,–,–,–,–
O=C(CSC1=NS(=O)(=O)c2cc(F)ccc2N1)Nc1ccccc1,–,·,–,–
CCOc1ccc(OCCC(=O)OCC(=O)NC2CCCCC2)cc1,–,–,–,?
COc1ccc(C(=O)Nc2oc(-c3ccccc3)c(-c3ccccc3)c2C#N)cc1,–,–,8.91µM,–
O=C(NCCc1cccnc1)C1CCC(=O)N(Cc2cccc(C(F)(F)F)c2)C1 (configuration not stated),–,–,–,–
Cc1cccc(OCc2nnc(SCCC(=O)O)n2-c2ccccc2)c1,79.4µM,–,–,?
COc1ccc(-n2nc3c(c2NC(=O)COc2cccc(OC)c2)CS(=O)(=O)C3)cc1,32µM,·,–,?
Cc1cccc(OCC(=O)N/N=C/c2sc(=O)n(Cc3cccc(C(=O)O)c3)c2Cl)c1,25.1µM,–,–,–
CC12CN3CCN(CC(C3)/C1=N\NC(=O)Nc1cccc(Cl)c1)C2,–,–,–,–
Cc1sc(NC(=O)c2ccco2)c(C(c2cccnc2)N2CCC(C)CC2)c1C (configuration not stated),18µM,–,–,–
COC(=O)c1ccc(CN(C)S(=O)(=O)c2ccc(C)cc2)o1,–,–,–,?
Cc1ccc2nc(NC(=O)C3CCCN(S(=O)(=O)c4cnc[nH]4)C3)sc2c1 (configuration not stated),–,–,–,?
Cc1ccc(NC(=O)c2cc(N3C(=O)C=CC3=O)ccc2N2CCOCC2)cc1,0.71µM,–,–,–
Cc1ccc(/C=C/C(=O)Nc2ccc([N+](=O)[O-])cc2)o1,15.8µM,–,–,–
CSc1nsc(/C=C/Nc2ccc(Cl)cc2)c1C#N,–,–,17.8µM,–
CCS(=O)(=O)N1CC(=O)N(c2ccc(Cl)cc2)C(C)(C(=O)NC2CCCCC2)C1 (configuration not stated),–,·,·,–
CCn1nc([N+](=O)[O-])c(C(C#N)c2nc3cc(C(F)(F)F)ccc3s2)c(Cl)c1=O (configuration not stated),3.98µM,–,–,?
COc1ccc(C(=O)NCc2ccon2)cc1OC1CCN(C(C)C)CC1,–,–,–,–
O=C(CN1CCN(c2ccccn2)CC1)Nc1ccc(F)cc1F,–,–,–,–
CCOCCCNC(=O)/C(C#N)=C/c1ccc(-c2ccc(S(=O)(=O)N3CCOCC3)cc2)o1,?,–,–,–
CCc1ccc(NC(=O)c2cc3sc(Cl)cc3n2C)cc1,–,·,·,56.2µM
COc1cc(C2CC(=O)Oc3cc(C)cc(C)c32)cc(OC)c1OC (configuration not stated),·,–,–,·
COc1ccc(NC(=O)Nc2cccc3c2O[C@@H](CN(C)S(=O)(=O)c2cn(C)cn2)[C@@H](C)CN([C@H](C)CO)C3=O)cc1,·,·,–,·
O=S(=O)(Nc1cccc2ccccc12)c1cccs1,–,·,–,–
SMILES,Sm TGR inh,Giardia FBPA inh,AmpC no deterg,AmpC detergent
Cc1ccc(CSc2nc3ccncc3n2CC(=O)Nc2cc(C)cc(C)c2)cc1,–,–,7.1µM,–
COc1ccc(C(=O)/C=C2/c3ccccc3CC(C)(C)N2C)cc1OC,–,?,–,?
S=C(c1ccc(-c2ccc(Br)cc2)o1)N1CCOCC1,–,–,–,–
CCOc1ccc(N2C(=O)CC(N3CCN(c4ccccc4F)CC3)C2=O)cc1 (configuration not stated),–,–,–,–
CC1CC(C)CN(C(=O)CCn2c(=O)oc3ccccc32)C1 (configuration not stated),–,·,–,–
CCN(CC)S(=O)(=O)c1ccc(S(=O)(=O)N(CC(=O)Nc2ccccc2)Cc2ccco2)cc1,28µM,–,–,–
COc1cccc(C2NC(=S)NC3=C2CCc2ccccc23)c1 (configuration not stated),–,16µM,–,–
CCc1ccccc1NS(=O)(=O)c1cc(Br)cc2c1N(C(=O)C1CC1)CC2,–,·,·,–
Cc1nc(NCc2ccccc2)c2nc(-c3ccccc3)n(CC(C)(C)CN(C)C)c2n1,·,–,·,·
N#CCc1nn2c3c(cnc2c1C#N)C(=O)CCC3,–,?,–[2.29 µM],–
CN1C(=O)N(C)C(=O)C2(Cc3cc(NC(=O)c4ccc(F)cc4)ccc3N3CCCC32)C1=O (configuration not stated),40µM,·,–,–
N/C(=N\OC(=O)CSc1ccccc1)c1ccccn1,–,·,–,–
CN(Cc1cccnc1)Cc1c(C(=O)N2CCc3ccccc3C2)nc2ccc(Cl)cn12,32µM,–,–,–
O=S(=O)(Nc1ccc(O)c2ccccc12)c1cccs1,20µM,?,–,–
COc1ccc(C(c2c(NC(=O)c3ccco3)sc(C)c2C)N2CCOCC2)cc1 (configuration not stated),–,·,–,–
Cc1ccccc1NS(=O)(=O)c1ccc2[nH]cc(C(=O)NC(C)c3ccccc3)c(=O)c2c1 (configuration not stated),–,·,·,–
O=C(CCCNS(=O)(=O)c1ccccc1)NCc1ccco1,–,–,–,–
O=C(N/N=C/C=C/c1ccco1)c1ccccc1Cl,?,–,–,–
Cc1ccc(C(=O)N2CCn3c(C)ccc3C2C)cc1 (configuration not stated),22µM,?,–,–
O=C(C1=C(O)C(=O)N(CCCN2CCOCC2)C1c1ccccn1)c1cc2ccccc2o1 (configuration not stated),–,–,–,?
CCOc1ccc(C(=O)CN2CCN(S(=O)(=O)c3ccc(Cl)cc3)CC2)cc1,32µM,–,–,–
CCS(=O)(=O)c1ncc(Cl)c(C(=O)NCc2ccc(OC)cc2)n1,10µM,·,·,–
N#CC(c1ccccn1)c1ncc(C(F)(F)F)cc1Cl (configuration not stated),–,–,–,–
CCOC(=O)C1CCN(C(=O)CCc2ccccc2)CC1,89.1µM,–,–,–
Cc1ccc(/C=C/C(=O)Nc2ccc(Oc3ccccc3)cc2)o1,17.8µM,–,–,–
SMILES,Sm TGR inh,Giardia FBPA inh,AmpC no deterg,AmpC detergent
CCn1cc(C(=O)N(C)c2ccccc2F)c2cc(OC)c(OC)cc2c1=O,–,–,–,–
O=C(NCc1ccccn1)Nc1ccc(Br)cc1,–,–,–,–
Nc1c(N(CCC2=CCCCC2)C(=O)CCCOc2ccccc2)c(=O)[nH]c(=O)n1Cc1ccccc1,–,·,14.1µM,?
CCN(CC)C(=O)C1CCCN(C/C=C/c2ccccc2)C1 (configuration not stated),–,–,0.28µM,–
O=C(O)c1ccc(N/N=C/c2ccc3nccnc3c2)cc1,–,–,–,–
CCc1ccccc1NC(=O)c1cnc(N2CCCCC2)c2ccccc12,–,·,·,–
Cc1ccc(NC(=O)c2cc(NC(=O)c3ccco3)ccc2N2CCOCC2)cc1,–,–,–,–
COC(=O)C(N)Cc1ccc(O)c(O)c1 (configuration not stated),7.94µM,?,–,–
O=C(Nc1cccc(-c2nc3ccccc3o2)c1)c1ccc(-c2ccc(Br)cc2)o1,39.8µM,·,·,–
CCOc1cc(/C=C2/C(=O)NC(=O)N(c3ccc(CC)cc3)C2=O)ccc1OC(=O)c1cccs1,35µM,–,–,–
O=C(NC(N1CCOCC1)C(Cl)(Cl)Cl)c1ccc(F)cc1 (configuration not stated),·,–,–,–
O=C(CSc1nc2ccccc2n1Cc1ccccc1)N/N=C/c1ccco1,–,–,–,–
